Test results reported in PubChem BioAssay (EPA / NIEHS).
Inconclusive results are not listed. More than one record can exist for a structure, and the calls need not agree. The source made the active and inactive calls. The calls were made as follows, unless noted: active = hit-call score of the fitted dose curve at least 0.9, where 1 is the maximum; inactive = score below 0.9.

Columns and labels:
CD69, CD69 (gene 969) = test: BSK_SAg_CD69: BioMAP Diversity Plus: SAg Assay for CD69 Biomarker Activity (AID 2283089); settings: primary human HUVEC with PBMC; actives raise or lower the signal;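 as to AC50: cell surface CD69 protein quantified by ELISA with fluorescence detection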
Outline: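 HUVEC co-cultured with PBMC were dosed with chemical, and CD69 was measured by ELISA with fluorescence read-out 24 h later. Bidirectional curve fitting used DMSO as negative control and activity baseline.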

[1] = read-out: Monocyte Chemoattractant Protein-1 (MCP1), CCL2 (gene 6347); test: BSK_SAg_MCP1: BioMAP Diversity Plus: SAg Assay for Monocyte Chemoattractant Protein-1 (MCP1) Biomarker Activity (AID 2283090); settings: primary human HUVEC with PBMC; actives raise or lower the signal
Outline: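 MCP-1 levels in the endothelial–PBMC SAg co-culture were quantified by ELISA at 24 h post-dosing; both increases and decreases versus DMSO scored. Cytotoxicity monitored by SRB total protein in parallel cultures.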

[2] = read-out: E-selectin (Homo sapiens) (UniProt P16581); test: BSK_SAg_Eselectin: BioMAP Diversity Plus: SAg Assay for Eselectin Biomarker Activity (AID 2283091); settings: primary human HUVEC with PBMC; actives raise or lower the signal
Outline: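 Cell-surface E-selectin is read by ELISA at 24 h in the SAg co-culture of HUVEC and PBMC. Curves are fitted in both directions relative to DMSO. Parallel SRB total-protein staining tracks overt toxicity.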

[3] = read-out: Monokine induced gamma interferon (MIG), CXCL9 (gene 4283); test: BSK_SAg_MIG: BioMAP Diversity Plus: SAg Assay for Monokine induced gamma interferon (MIG) Biomarker Activity (AID 2283092); settings: primary human HUVEC with PBMC; actives raise or lower the signal
Outline: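 HUVEC plus human PBMC co-culture, chemicals dosed and MIG (CXCL9) quantified by ELISA at 24 h. Bidirectional curve fitting against DMSO as negative control and baseline, so both gain and loss of signal count as activity.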

[4] = BSK_SAg_PBMCCytotoxicity: PBMC Cytotoxicity Assessment in the BioMAP Diversity Plus: SAg Assay (AID 2283093); settings: primary human HUVEC with PBMC;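 also: PBMC viability measured as Alamar Blue reduction fluorescence at 546/580 nm; fitted both ways against DMSO so a hit may be loss or gain of signal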;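 as to AC50: PBMC superantigen activated with SEB plus TSST-1 one hour after compound addition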
Outline: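 Human umbilical vein endothelial cells co-cultured with PBMC; PBMC (75,000/well) pre-treated with compound 1 h, then activated with SEB and TSST-1 (20 ng/mL final each) for 90 h. Alamar Blue added 6 h, fluorescence 546/580 nm; bidirectional fit versus DMSO.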

[5] = read-out: Interleukin-8 (IL8), CXCL8 (gene 3576); test: BSK_SAg_IL8: BioMAP Diversity Plus: SAg Assay for Interleukin-8 (IL8) Biomarker Activity (AID 2283094); settings: primary human HUVEC with PBMC; actives raise or lower the signal
Outline: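 ELISA read-out of IL-8 in a primary human vascular co-culture (umbilical vein endothelium plus PBMC), taken 24 h after compound addition. Values derive from bidirectional fits against DMSO negative controls.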

[6] = BSK_SAg_Proliferation: Cell Proliferation Assessment in the BioMAP Diversity Plus: SAg Assay (AID 2283095); settings: primary human HUVEC with PBMC;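 also: relative cell number as total protein by SRB absorbance in sub-confluent culture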
Outline: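 Cells (endothelium plus PBMC, human primary) were dosed with chemical, cultured 96 h, fixed in 10% TCA and stained with 0.1% SRB. Absorbance at 560 nm gave relative protein, fitted bidirectionally relative to DMSO.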

[7] = BSK_SAg_SRB: Viability Assessment in the BioMAP Diversity Plus: SAg Assay (AID 2283096); settings: primary human HUVEC with PBMC;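 also: cells read one day after compound addition; hits may be either gain or loss of signal compared with DMSO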
Outline: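 Endothelial/PBMC primary human co-culture; compound 24 h; fix 10% TCA, stain 0.1% SRB, A560; protein content as cytotoxicity proxy; bidirectional curve fit, DMSO = baseline.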

[8] = molecular target: human CYP19A1, CYP19A1 (gene 1588) (UniProt P11511); test: NVS_ADME_hCYP19A1: NovaScreen (NVS) CYP450-related Enzyme Activity (ADME) Assay for human CYP19A1 (AID 2283098; active = hit-call score of the fitted dose curve at least 0.9, where 1 is the maximum)
Outline: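 Cell-free enzyme assay with recombinant protein and a specific fluorogenic substrate, read by fluorescence intensity 0.5 h after dosing. Primary screen ran in duplicate at 10 uM; actives were retested in concentration series. Loss of signal versus acetonitrile baseline.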

[9] = molecular target: Cytochrome P450 2C19 (Homo sapiens) (UniProt P33261); test: NVS_ADME_hCYP2C19: NovaScreen (NVS) CYP450-related Enzyme Activity (ADME) Assay for human CYP2C19 (AID 2283113; active = hit-call score of the fitted dose curve at least 0.9, where 1 is the maximum;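 also: potency for inhibition seen as loss of fluorescent signal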)
Outline: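 Compounds first screened in duplicate at 10 uM, then confirmed in concentration series. Insect-cell-expressed human CYP2C19 turned over a fluorogenic substrate, and fluorescence was read after 1 h. Inhibition taken as signal loss relative to acetonitrile.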

[10] = molecular target: human CYP1A2, CYP1A2 (gene 1544) (UniProt P05177); test: NVS_ADME_hCYP1A2: NovaScreen (NVS) CYP450-related Enzyme Activity (ADME) Assay for human CYP1A2 (AID 2283102; active = hit-call score of the fitted dose curve at least 0.9, where 1 is the maximum;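 also: potency for inhibition since loss of fluorescence marks reduced CYP1A2 activity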)
Outline: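 Enzyme activity of insect-cell-expressed human CYP1A2 measured by fluorescence 0.5 h after compound addition, relative to acetonitrile. Compounds first tested in duplicate at 10 uM, actives followed up in concentration series.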

[11] = molecular target: human CYP2C9, CYP2C9 (gene 1559) (UniProt P11712); test: NVS_ADME_hCYP2C9: NovaScreen (NVS) CYP450-related Enzyme Activity (ADME) Assay for human CYP2C9 (AID 2283108; active = hit-call score of the fitted dose curve at least 0.9, where 1 is the maximum)
Outline: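 Cell-free assay of recombinant human CYP2C9 produced in Sf9 cells, with enzyme activity read by fluorescence intensity 0.75 h after compound addition. Loss of signal versus an acetonitrile negative control indicates inhibition. Primary screen used 10 uM in duplicate; actives were retested in concentration series.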

[12] = molecular target: Cytochrome P450 3A4 (Homo sapiens) (UniProt P08684); test: NVS_ADME_hCYP3A4: NovaScreen (NVS) CYP450-related Enzyme Activity (ADME) Assay for human CYP3A4 (AID 2283110; active = hit-call score of the fitted dose curve at least 0.9, where 1 is the maximum)
Outline: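 Cell-free assay using insect-cell-expressed human CYP3A4 with a fluorogenic substrate; fluorescence intensity was read 0.33 hour after dosing. Loss of signal relative to acetonitrile vehicle indicated inhibition. Primary single-concentration screen at 10 uM, in duplicate, then concentration series.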

[13] = molecular target: human CYP4F12, CYP4F12 (gene 66002) (UniProt Q9HCS2); test: NVS_ADME_hCYP4F12: NovaScreen (NVS) CYP450-related Enzyme Activity (ADME) Assay for human CYP4F12 (AID 2283111; active = hit-call score of the fitted dose curve at least 0.9, where 1 is the maximum)
Outline: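 Cell-free fluorescence assay of recombinant human CYP4F12 activity on a specific substrate, read 0.5 h after dosing. Primary screen in duplicate at 10 uM, then concentration series for actives; loss of signal fitted against acetonitrile negative control.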

Measured: AC50

E-selectin (Homo sapiens), sequence (P16581 whole entry, looked up): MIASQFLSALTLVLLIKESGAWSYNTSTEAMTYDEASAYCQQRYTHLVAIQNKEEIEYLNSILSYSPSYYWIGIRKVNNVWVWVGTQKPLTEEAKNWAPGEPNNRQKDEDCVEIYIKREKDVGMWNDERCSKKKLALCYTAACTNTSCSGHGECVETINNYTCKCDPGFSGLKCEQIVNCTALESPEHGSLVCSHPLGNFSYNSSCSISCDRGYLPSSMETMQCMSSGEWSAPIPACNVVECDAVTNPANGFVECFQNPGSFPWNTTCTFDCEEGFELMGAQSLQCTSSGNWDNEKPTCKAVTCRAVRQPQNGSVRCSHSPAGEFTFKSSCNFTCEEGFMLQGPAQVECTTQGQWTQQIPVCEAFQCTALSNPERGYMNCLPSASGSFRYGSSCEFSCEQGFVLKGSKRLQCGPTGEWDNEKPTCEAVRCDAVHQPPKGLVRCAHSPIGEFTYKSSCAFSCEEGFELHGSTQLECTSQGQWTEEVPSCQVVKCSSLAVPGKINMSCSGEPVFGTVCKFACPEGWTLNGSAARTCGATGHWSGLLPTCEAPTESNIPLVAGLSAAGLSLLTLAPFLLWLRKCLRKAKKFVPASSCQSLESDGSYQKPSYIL
human CYP19A1, CYP19A1 (gene 1588), sequence (P11511 whole entry, looked up): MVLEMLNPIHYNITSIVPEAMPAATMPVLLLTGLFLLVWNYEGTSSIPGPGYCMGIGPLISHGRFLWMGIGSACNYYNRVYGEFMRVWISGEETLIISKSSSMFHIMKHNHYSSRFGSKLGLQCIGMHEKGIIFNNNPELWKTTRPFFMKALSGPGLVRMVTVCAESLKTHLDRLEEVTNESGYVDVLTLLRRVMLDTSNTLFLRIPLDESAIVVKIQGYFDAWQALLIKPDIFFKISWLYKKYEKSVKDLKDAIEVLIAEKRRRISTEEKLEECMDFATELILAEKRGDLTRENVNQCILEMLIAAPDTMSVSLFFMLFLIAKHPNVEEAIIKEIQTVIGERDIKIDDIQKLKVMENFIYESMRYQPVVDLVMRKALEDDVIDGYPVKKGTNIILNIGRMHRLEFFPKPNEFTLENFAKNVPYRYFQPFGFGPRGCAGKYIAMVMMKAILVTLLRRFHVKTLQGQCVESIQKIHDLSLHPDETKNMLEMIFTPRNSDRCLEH
human CYP2C9, CYP2C9 (gene 1559), sequence (P11712 whole entry, looked up): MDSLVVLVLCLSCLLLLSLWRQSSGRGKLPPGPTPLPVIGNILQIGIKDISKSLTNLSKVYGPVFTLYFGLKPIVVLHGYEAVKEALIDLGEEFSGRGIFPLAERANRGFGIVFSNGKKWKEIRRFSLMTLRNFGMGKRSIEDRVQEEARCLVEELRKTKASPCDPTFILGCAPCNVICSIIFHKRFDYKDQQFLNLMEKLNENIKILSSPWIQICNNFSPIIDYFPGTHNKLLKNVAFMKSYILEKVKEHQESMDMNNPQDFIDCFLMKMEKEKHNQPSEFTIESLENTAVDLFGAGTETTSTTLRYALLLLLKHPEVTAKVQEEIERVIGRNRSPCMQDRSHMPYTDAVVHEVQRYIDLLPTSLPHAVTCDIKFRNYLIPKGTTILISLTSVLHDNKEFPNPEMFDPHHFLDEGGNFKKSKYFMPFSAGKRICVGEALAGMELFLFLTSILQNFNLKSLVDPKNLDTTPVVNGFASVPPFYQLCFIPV
human CYP1A2, CYP1A2 (gene 1544), sequence (P05177 whole entry, looked up): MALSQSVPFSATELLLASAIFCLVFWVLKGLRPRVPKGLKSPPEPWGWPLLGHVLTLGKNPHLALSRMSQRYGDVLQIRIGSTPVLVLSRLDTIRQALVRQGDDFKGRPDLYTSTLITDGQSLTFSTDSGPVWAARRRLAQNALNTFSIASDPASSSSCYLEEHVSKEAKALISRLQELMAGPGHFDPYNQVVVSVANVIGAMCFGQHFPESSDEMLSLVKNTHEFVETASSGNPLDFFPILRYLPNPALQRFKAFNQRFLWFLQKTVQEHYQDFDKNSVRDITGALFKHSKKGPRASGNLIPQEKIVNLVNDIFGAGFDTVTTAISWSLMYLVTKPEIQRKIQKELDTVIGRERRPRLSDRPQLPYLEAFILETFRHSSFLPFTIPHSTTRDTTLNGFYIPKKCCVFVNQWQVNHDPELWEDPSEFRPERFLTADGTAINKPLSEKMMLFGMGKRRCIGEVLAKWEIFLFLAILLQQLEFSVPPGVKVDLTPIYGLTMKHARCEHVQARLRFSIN
Cytochrome P450 3A4 (Homo sapiens), sequence (P08684 whole entry, looked up): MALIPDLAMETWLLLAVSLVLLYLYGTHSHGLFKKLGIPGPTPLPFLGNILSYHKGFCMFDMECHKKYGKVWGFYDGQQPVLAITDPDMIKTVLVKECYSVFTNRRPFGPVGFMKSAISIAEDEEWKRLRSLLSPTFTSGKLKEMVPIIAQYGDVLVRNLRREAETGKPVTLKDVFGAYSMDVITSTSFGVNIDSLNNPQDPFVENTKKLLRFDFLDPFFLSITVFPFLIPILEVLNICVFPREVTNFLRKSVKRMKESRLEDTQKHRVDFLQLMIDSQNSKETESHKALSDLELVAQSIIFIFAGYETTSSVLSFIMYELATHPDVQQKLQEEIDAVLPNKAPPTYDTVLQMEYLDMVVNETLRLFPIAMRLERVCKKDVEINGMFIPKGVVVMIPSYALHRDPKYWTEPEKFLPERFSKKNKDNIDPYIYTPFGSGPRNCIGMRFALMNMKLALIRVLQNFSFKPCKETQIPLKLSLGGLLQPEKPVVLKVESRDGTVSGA
human CYP4F12, CYP4F12 (gene 66002), sequence (Q9HCS2 whole entry, looked up): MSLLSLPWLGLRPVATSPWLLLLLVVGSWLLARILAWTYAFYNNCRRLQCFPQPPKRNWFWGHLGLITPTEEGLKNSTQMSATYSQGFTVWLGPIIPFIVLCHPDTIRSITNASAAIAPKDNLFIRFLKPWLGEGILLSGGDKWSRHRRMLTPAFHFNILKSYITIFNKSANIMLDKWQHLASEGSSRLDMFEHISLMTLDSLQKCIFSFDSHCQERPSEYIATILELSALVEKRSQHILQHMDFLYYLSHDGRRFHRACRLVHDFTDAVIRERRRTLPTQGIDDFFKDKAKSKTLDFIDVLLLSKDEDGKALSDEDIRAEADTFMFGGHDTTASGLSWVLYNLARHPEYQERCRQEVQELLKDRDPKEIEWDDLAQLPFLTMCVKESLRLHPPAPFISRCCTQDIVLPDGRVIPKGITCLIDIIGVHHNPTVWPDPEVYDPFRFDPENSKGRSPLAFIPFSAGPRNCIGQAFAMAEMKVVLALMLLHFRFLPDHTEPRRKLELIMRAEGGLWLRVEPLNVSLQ

COP(N)(=S)OC
inactive: CD69, CD69 (gene 969) | [1] | [2] | [3] | [4] | [5] | [6] | [7]

Cc1ccc([N+](=O)[O-])cc1C
active: [9] 2.77 µM
not listed: [10] | [11] | [12] | [13]
inactive: all other assays above

CCCN(CCC)c1c([N+](=O)[O-])cc(C(C)C)cc1[N+](=O)[O-]
active: CD69, CD69 (gene 969) 33.5 µM | [1] 37.1 µM | [2] 30.3 µM | [4] 13.9 µM | [5] 32.4 µM | [6] 14.7 µM | [7] 29.5 µM
inactive: [3]

COP(=O)(O)OC
inactive: CD69, CD69 (gene 969) | [1] | [3] | [4] | [5] | [6] | [7]
active: [2] 0.0643 µM

CCOc1ccc(C(C)(C)COCc2cccc(Oc3ccccc3)c2)cc1
active: [6] 20 µM
not listed: [9] | [10] | [11] | [12] | [13]
inactive: all other assays above

CCCCC(CC)COP(=O)(Oc1ccccc1)Oc1ccccc1 (stereo not given)
inactive: [1] | [3] | [7]
active: CD69, CD69 (gene 969) 13.3 µM | [2] 20 µM | [4] 20 µM | [5] 7.9 µM | [6] 20 µM

N#Cc1c(-c2ccc(Cl)cc2)[nH]c(C(F)(F)F)c1Br
active: CD69, CD69 (gene 969) 0.472 µM | [1] 1.53 µM | [2] 0.267 µM | [3] 2.85 µM | [4] 5.4 µM | [5] 0.178 µM | [6] 1.86 µM | [7] 4.34 µM

c1ccc(OP(Oc2ccccc2)Oc2ccccc2)cc1
inactive: CD69, CD69 (gene 969) | [1] | [2] | [3] | [4] | [5] | [6] | [7]

FC(F)(F)C(F)(C(F)(F)F)C(F)(F)C(F)(F)CC1CO1 (stereo not given)
inactive: CD69, CD69 (gene 969) | [1] | [2] | [3] | [4] | [5] | [6] | [7]

CC(Cl)CN(C)C (stereo not given)
inactive: CD69, CD69 (gene 969) | [3] | [5] | [7]
active: [1] 0.0162 µM | [2] 20 µM | [6] 20 µM

NC(=O)C(F)(F)C(F)(F)F
inactive: CD69, CD69 (gene 969) | [1] | [2] | [3] | [5] | [6] | [7]

O=C(O)C(F)(OC(F)(F)C(F)(F)C(F)(F)F)C(F)(F)F (stereo not given)
inactive: CD69, CD69 (gene 969) | [1] | [2] | [3] | [5] | [6] | [7]
active: [5] 9.29 µM

O=[N+]([O-])c1ccc(Cl)c(Cl)c1
inactive: CD69, CD69 (gene 969) | [1] | [2] | [3] | [5] | [6] | [7]

O=P(OCC(Br)CBr)(OCC(Br)CBr)OCC(Br)CBr (stereo not given)
active: [9] 4.35 µM
not listed: [8] | [10] | [11] | [12] | [13]
inactive: all other assays above

c1ccc2c(c1)Nc1ccccc1S2
active: [4] 2.19 µM | [6] 20 µM | [10] 1.45 µM | [11] 6.5 µM | [9] 6.45 µM
not listed: [8] | [12] | [13]
inactive: all other assays above

CCCCN(CCCC)N=O
inactive: CD69, CD69 (gene 969) | [1] | [2] | [3] | [5] | [6] | [7]

CCOC(=O)c1ccccc1C(=O)OCC
not listed: [8] | [9] | [10] | [11] | [13]
inactive: all other assays above

Nc1ccc([N+](=O)[O-])cc1Cl
inactive: CD69, CD69 (gene 969) | [1] | [2] | [3] | [5] | [6] | [7]

Cc1ccc(O)cc1C
inactive: CD69, CD69 (gene 969) | [1] | [2] | [3] | [5] | [6] | [7]

COCCOCCO
inactive: CD69, CD69 (gene 969) | [1] | [2] | [3] | [5] | [6] | [7]

O=P1(N(CCCl)CCCl)NCCCO1 (stereo not given)
not listed: [8] | [9] | [10] | [11] | [12]
inactive: all other assays above
